Screens as filed in PubChem BioAssay.
Only some compounds are listed: those with a hit (about 9.9% of all), similar ones and a draw of the others.
Tau fluor cs – counter-screen for tau fibril formation inhibitors; Potency, µM (top dose mostly 57.7 µM), for the others: at the top dose activity change, negative = decrease; AID 1463; tau K18 P301L Alexa594 fluorescence, heparin fibrillization; 0.93% of 280,000 active; active = well fitted curve in the direction sought with a large enough effect; inconclusive = small, poorly fitted or top-dose-only effect, or another doubt; inactive = no such curve, though single readings can be large; an effect the other way counts as inactive or inconclusive; note: nearly all actives have a fitted effect of over 55% in size
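Human tau K18 P301L (15 uM unlabeled, 0.24 uM Alexa 594-labeled) in 100 mM sodium acetate pH 7 with 20 uM heparin, 6 hr at 37 C. ThT 30 uM added, 1 hr ambient; Alexa 594 FP and total fluorescence read at 555/632 nm.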
ALDH1A1 block – inhibitors of human aldehyde dehydrogenase 1A1; P00352; Purified ALDH1A1, NADH fluorescence, propionaldehyde substrate; Potency, µM (doses to about 75.3 µM), without a hit: at the highest dose activity, negative = inhibition, most hits filed as inhibitors; 7.3% of 220,000 active; AID 1030;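 note: plate controls were no enzyme wells and a reference inhibitor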
JMJD2E inh – JMJD2E (human) inhibition; B2RXH2; 1.6% of 230,000 active; AID 2147; Potency, µM (series often up to 57.1 µM), for the others: at the top dose activity change, negative = inhibition, actives largely listed as inhibitors; JMJD2E catalytic domain, FDH-coupled NADH fluorescence (FDH is formaldehyde dehydrogenase);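 note: 0% = wells with enzyme and -100% = buffer wells without enzyme; nearly all actives have a fitted effect of over 50% in size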
Target sequence (B2RXH2 1-337 limits assumed): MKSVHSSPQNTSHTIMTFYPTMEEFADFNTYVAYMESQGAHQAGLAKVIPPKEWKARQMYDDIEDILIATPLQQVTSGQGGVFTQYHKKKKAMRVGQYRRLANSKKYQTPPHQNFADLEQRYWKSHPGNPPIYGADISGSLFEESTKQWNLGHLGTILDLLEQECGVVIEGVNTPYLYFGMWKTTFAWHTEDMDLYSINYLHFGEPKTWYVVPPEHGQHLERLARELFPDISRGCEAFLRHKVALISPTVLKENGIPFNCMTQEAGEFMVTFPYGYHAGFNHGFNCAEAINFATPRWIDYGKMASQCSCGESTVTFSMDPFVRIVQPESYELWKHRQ
HPGD inh – HPGD (human) dehydrogenase inhibition; AID 894; P15428; purified HPGD, NADH fluorescence kinetic, PGE2 substrate; Potency, µM, for inactives: at the highest dose activity change, negative = inhibition, usual class: inhibitors; 4.3% of 150,000 active
Target sequence (P15428 whole entry, looked up): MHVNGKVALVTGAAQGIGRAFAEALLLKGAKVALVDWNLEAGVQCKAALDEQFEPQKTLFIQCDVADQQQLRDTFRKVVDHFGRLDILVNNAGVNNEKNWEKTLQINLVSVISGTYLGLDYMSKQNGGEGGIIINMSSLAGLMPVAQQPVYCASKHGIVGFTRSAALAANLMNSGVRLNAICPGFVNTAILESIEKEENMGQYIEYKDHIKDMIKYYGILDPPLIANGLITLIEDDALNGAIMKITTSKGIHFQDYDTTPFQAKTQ
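NADH formation kinetics: reaction with 30 uM PGE2 and 1 mM NAD+ (final), 20 nM enzyme, Tris-HCl pH 8 with Tween 20, after 15 min compound preincubation at room temperature. Fluorescence change, last versus first of five reads.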
Tau fibril ThT – tau fibrillization inhibition (ThT binding); P10636; recombinant tau K18 P301L (four-repeat tau fragment), heparin-induced fibrillization, ThT fluorescence; Potency, µM (titrated, usually from 57.4 µM), for inactives: at the top dose activity, negative = inhibition, actives largely listed as inhibitors; 2.1% of 270,000 active; active = well fitted curve in the direction sought with a large enough effect; inconclusive = small, poorly fitted or top-dose-only effect, or another doubt; inactive = no such curve, though single readings can be large; an effect the other way counts as inactive or inconclusive; note: nearly all actives have a fitted effect of over 55% in size
Target sequence (P10636 561-689 P618L limits assumed): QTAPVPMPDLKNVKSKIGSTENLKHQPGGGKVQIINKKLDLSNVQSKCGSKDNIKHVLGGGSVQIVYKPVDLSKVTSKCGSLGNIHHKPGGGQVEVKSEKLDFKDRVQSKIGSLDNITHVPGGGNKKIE
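Recombinant human tau K18 fragment […] carrying P301L, 15 uM unlabeled plus 0.24 uM Alexa 594-labeled, was fibrillized with 20 uM heparin in 100 mM sodium acetate pH 7 for 6 hr at 37 C; 30 uM ThT fluorescence read after 1 hr.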
Tau fibril FP – blocks human tau fibril formation measured by polarization. K18 P301L tau heparin fibrillization, Alexa594 FP, 6 h. Potency, µM (top dose mostly 57.7 µM), for inactives: top-dose activity, negative = inhibition, actives largely listed as inhibitors. AID 1468. 0.39% of 280,000 active. P10636; active = well fitted curve in the direction sought with a large enough effect; inconclusive = small, poorly fitted or top-dose-only effect, or another doubt; inactive = no such curve, though single readings can be large; an effect the other way counts as inactive or inconclusive; note: nearly all actives have a fitted effect of over 55% in size
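FP of Alexa 594-tau after heparin (20 uM) induction. Substrate: human K18 P301L, 15 uM unlabeled, 0.24 uM labeled. Buffer 100 mM sodium acetate pH 7. 6 hr, 37 C.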
Numbers without * were called inactive; ? = inconclusive; nt = not tested or not shown; [ ] = remark or other dose. Unless noted, calls come from the whole dose curve; as a rule, active = well fitted inhibition curve with a large enough effect (not every such curve was filed as active); inconclusive = small, poorly fitted or top-dose-only effect, or another doubt; inactive = no such curve, though single readings can be large or run the other way. Unless noted, % is set by controls: 0 for no effect and ±100 for the full control effect; potency is the fitted concentration of half-maximal effect.

SMILES	Tau fluor cs	ALDH1A1 block	JMJD2E inh	HPGD inh	Tau fibril ThT	Tau fibril FP
Cc1ccc(C(=O)N/C(=C/c2ccco2)C(=O)O)cc1	-3.5%	6.1%	0.8%	-6.6%	-7.7%	1.7%
CCOC(=O)Cc1csc(NC(=O)c2ccc(S(=O)(=O)N3CCOCC3)cc2)n1	-11.1%	?	1.6%	nt	-7.5%	-3.4%
Cc1ccc(S(=O)(=O)N[C@H](CO)C(=O)O)cc1	nt	0.9%[13.5 µM]	nt	-3.5%	nt	nt
O=C(O)CC(C(=O)O)N1C(=O)/C(=C/C=C/c2ccco2)SC1=S (stereo unspecified)	-22.4%	nt	11.2µM*	nt	12.6µM*	?
Cc1cc(-c2n[nH]c(=S)n2/N=C/C(Cl)=C/c2ccccc2)n[nH]1	-20.5%	?	?	6.31µM*	?	-5.6%
CCOC(=O)c1cc(-c2ccccc2)n(CC(=O)O)c1C	7.5%	?	2.8%	25.1µM*	0.7%	3.1%
CN(C)CCCOC1C(C(O)CO)OC2OC(C)(C)O[C@@H]21 (stereo partly specified)	-8.8%	2.3%	3.1%	-6.5%	-3.7%	2.1%
NC(=O)C1CCN(CC(=O)NC2CCCc3ccccc32)CC1 (stereo unspecified)	3.1%	13.6%	16.1%	nt	-5.3%	1.0%
CC(C)OCCCNC(=O)CN1C(=O)/C(=C/c2ccccc2)Sc2ccccc21	-16.7%	?	?	?	-9.9%	2.7%
O=C(CCS(=O)(=O)c1cccs1)Nc1ccc(C(=O)NC2CCN(Cc3ccccc3)CC2)cc1	-10.6%	3.2%	1.5%	nt	1.5%	-14.0%
O=C1C=C(Nc2ccc(Cl)cc2)CC(c2ccc(Cl)cc2)C1 (stereo unspecified)	-28.2%	-6.7%	?	31.6µM*	?	-4.1%
Cc1cccc(NC(=O)C(=O)NCC(c2cccnc2)N2CCN(Cc3ccccc3)CC2)c1 (stereo unspecified)	-5.0%	nt	nt	nt	4.4%	-3.1%
O=C(NCc1ccccc1F)C(=O)NCC(c1cccs1)S(=O)(=O)c1cccs1 (stereo unspecified)	-20.5%	nt	nt	nt	-15.4%	-4.9%
Fc1ccccc1NC(=S)Nc1cccc2cnccc12	-15.5%	17.8µM*	?	nt	?	?
Oc1ccc(NCc2ccccc2OCc2ccc(Cl)cc2)cc1	?	nt	nt	nt	14.1µM*	-14.8%
O=C(O)CC1(CC(=O)Nc2ccc3c(c2)C(=O)OC3)CCCCC1	-2.2%	nt	-0.8%	nt	1.0%	-5.8%
COc1cc(Nc2ccc(C(=O)O)cc2[N+](=O)[O-])cc(OC)c1	-12.8%	9.3%	11.4%	20µM*	?	8.5%
O=S(=O)(Nc1ccc2c(c1)OCO2)c1ccccc1	-2.9%	5.8%	0.4%	?	-2.3%	7.7%
Cc1[nH]c2ccccc2c1/C=N/NC(=O)CCC(=O)NCc1ccccc1	?	4.4%	0.5%	nt	?	9.0%
O=C(O)c1cc(N/N=C/C=C/c2ccccc2[N+](=O)[O-])ccc1Cl	?	?	-15.5%	nt	3.55µM*	-2.8%
CS(=O)(=O)N1CCC[C@@]2(CCN(c3ccccc3)C2)C1	nt	?	nt	-0.3%	nt	nt
Cc1ccc(NC(=O)C2=C(c3ccccc3)S(=O)(=O)CCS2(=O)=O)cc1	-28.9%	-8.4%	-1.4%	nt	28.2µM*	28.2µM*
NCCSc1nc2ccccc2s1	nt	-5.0%[13.5 µM]	nt	-6.5%	nt	nt
CCOC(=O)NC(=O)c1cn(CCN(C)C)c(=O)[nH]c1=O	8.7%	-1.4%	-1.5%	-5.3%	17.0%	-2.6%
C[C@@H](N=C(N)N)C(=O)O	nt	14.3%[13.5 µM]	nt	-13.0%	nt	nt
SMILES	Tau fluor cs	ALDH1A1 block	JMJD2E inh	HPGD inh	Tau fibril ThT	Tau fibril FP
Cc1ccc(NC2c3ncccc3C(=O)N2c2ccccc2C)cc1C (stereo unspecified)	-6.3%	?	14.1µM*	15.8µM*	?	3.1%
O=C(CCNc1cccc(F)c1)c1cc2ccccc2o1	-13.7%	0.0251µM*	?	nt	-15.4%	8.9%
COC(=O)c1cccc(NC(=O)CN2CCN(Cc3ccccc3)CC2)c1	-4.1%	25.1µM*	13.7%	3.1%	-5.5%	7.6%
COCCn1cnnc1SCC(=O)Nc1cccc(S(=O)(=O)N2CCCCCC2)c1	-15.4%	?	-5.6%	-4.4%	-3.8%	-9.9%
O=C(N/N=C/c1ccc(N2CCOCC2)s1)c1ccccc1Cl	-17.5%	15.8µM*	-16.5%	nt	?	-2.9%
Nc1c(C(=O)NCc2cccs2)nnn1CC(=O)Nc1cccc(F)c1	-6.2%	nt	nt	nt	-4.4%	-12.7%
COc1ccc(CCNC(=S)Nc2cccc3ccccc23)cc1	-22.5%	22.4µM*	-28.6%	-7.7%	-4.4%	13.9%
CN(C)c1ccc(/C=C/C(=O)c2ccc3c(c2)OCCO3)cc1[N+](=O)[O-]	?	?	3.5%	-9.7%	3.55µM*	4.5%
CC(=O)n1cc(N(C(=O)CCl)c2ccccc2)c2ccccc21	-4.9%	nt	?	nt	?	2.0%
CCOc1c(O)ccc(/C=C2\SC(=S)NC2=O)c1[N+](=O)[O-]	?	?	-4.0%	nt	10µM*	?
c1ccc(-n2c(SCc3nc(-c4cccs4)no3)nnc2-c2ccco2)cc1	-10.1%	7.08µM*	?	31.6µM*	-17.1%	-1.2%
O=C(O)CC/C(=N/NC(=O)c1cn(-c2ccccc2)nc1-c1ccccc1)C(=O)O	-24.8%	4.47µM*	2.9%	-17.9%	-16.9%	4.4%
Cc1ccc(Nc2nc3c(c(=O)[nH]c(=O)n3C)n2Cc2ccc(F)cc2)cc1	-15.2%	6.2%	?	-10.8%	0.2%	-11.5%
Cc1ccc(O)c(C(=O)c2cc(C#N)c(=O)n(CC3CCCO3)c2)c1 (stereo unspecified)	5.7%	?	-21.2%	-22.3%	0.5%	4.3%
COc1ccccc1-n1ncc2c(=O)[nH]c(SCC(=O)Nc3cccc(F)c3)nc21	-4.5%	nt	nt	nt	1.2%	-4.0%
Fc1cccc(F)c1-n1c(CN2CCCC2)csc1=S	-0.5%	22.4µM*	2.4%	nt	-2.7%	7.2%
COc1ccc(S(=O)(=O)N(CCc2ccccc2)CC(=O)Nc2cccc(OC)c2)cc1	?	nt	nt	nt	-16.5%	-16.8%
Cc1ccc2nc(-c3ccc(NC(=S)NC4CC(C)(C)NC(C)(C)C4)cc3)sc2c1	7.94µM*[quencher]	?	?	nt	?	11.2µM*
